Screening results: PubChem BioAssay, National Center for Advancing Translational Sciences (NCATS)
Compounds with a hit are over-represented: about 21% of the library has one in this group of screens.
Pf growth 48h = Primary qHTS for delayed death inhibitors of the malarial parasite plastid, 48 hour incubation; 310,000 compounds, 5.9% hits; Potency, µM (series often up to 28.7 µM), for inactives: top-dose activity change, negative = inhibition, hits mostly inhibitors; AID 504832, 2011; P. falciparum luciferase growth in erythrocytes, 48 h; also: potency is read from the fitted curve at half-maximal effect; % is scaled to controls: 0 for no effect and ±100 for the full control effect
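First compound was added to culture medium, then infected red cells at 0.1% parasitemia and 2% hematocrit (final). After incubation at 37 C under 5% CO2, luciferase detection reagent was dispensed and light output recorded.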
Shiga inhibitor = A qHTS for Small Molecule Inhibitors of Shiga Toxin; inhibition, % at 38.7 µM; 290,000 compounds, 9.2% hits; Vero cells, Shiga toxin protein synthesis inhibition reporter; in the data active = inhibition mostly above about 28%, no sharp cut-off; inactive = mostly below about 43%; also: 0% is about no effect
HCV inh = qHTS Assay for Inhibitors of Hepatitis C Virus (HCV) | Huh7.5.1 HCVcc-Cre infection, luciferase reporter, 44 h | Potency, µM (highest dose often 41.8 µM), without a hit: top-dose activity change, negative = inhibition, hits mostly inhibitors | 340,000 compounds, 3.4% hits; also: potency is read from the fitted curve at half-maximal effect; % is scaled to controls: 0 for no effect and ±100 for the full control effect
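Cells (1,000/well) were plated 4 h before compound, then infected with HCVcc-Cre virus (~0.5 moi). After 44 h further culture, infection was read as luciferase luminescence following a 15 min substrate incubation at room temperature.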
Cycloheximide cs = Cycloheximide Counterscreen for Small Molecule Inhibitors of Shiga Toxin. cell reporter, cycloheximide protein synthesis inhibition counterscreen. max response, %. 300,000 compounds, 12% hits. AID 2314, 2010; in the data active = max response mostly above about 13%, no sharp cut-off; inactive = mostly below about 14%; also: read at 38.3 µM for the half of the compounds with a filed dose; 0% is about no effect
Pf growth 96h = Primary qHTS for delayed death inhibitors of the malarial parasite plastid, 96 hour incubation; P. falciparum luciferase reporter growth, 96 h; Potency, µM (titrated, usually from 28.7 µM), for the others: at the highest dose activity change, negative = inhibition, hits mostly inhibitors; 320,000 compounds, 6.9% hits; AID 504834, 2011; also: potency is read from the fitted curve at half-maximal effect; % is scaled to controls: 0 for no effect and ±100 for the full control effect
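Infected RBCs, 2% Hct / 0.05% parasitemia final; luciferase-reporter P. falciparum; cpd 96 h, 37 C, 5% CO2; luciferase detection reagent; luminescence.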
HCMV inh = qHTS Assay for inhibitors of the human cytomegalovirus (HCMV) | HFF cells, HCMV-luciferase reporter, 72 h; active compounds read low | activity change, negative = inhibition, % at 57.5 µM | 410,000 compounds, 4.5% hits | AID 1259415, 2018; in the data active = activity change below about -60%; inconclusive = no clear call, values can overlap the other calls; inactive = above about -39%; also: % is scaled to controls: 0 for no effect and ±100 for the full control effect
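Screen run at 2 compound doses on HFFs infected with reporter HCMV, MOI 1 PFU/cell. Luciferase activity from cell lysates at 72 h post infection gave inhibition relative to buffer-only and Salinomycin wells.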
Starred values were filed as active, the others as inactive; i = inactive; ? = inconclusive; . = not tested or not shown; + = active, no number; [ ] = dose if it differs, or a comment. Unless noted, calls follow the shape of the dose curve; as a rule, active = well fitted inhibition curve with a large enough effect; inconclusive = small, poorly fitted or top-dose-only effect, or another doubt; inactive = no such curve, though single readings can be large or run the other way.

SMILES	Pf growth 48h	Shiga inhibitor	HCV inh	Cycloheximide cs	Pf growth 96h	HCMV inh
CCOc1ccc(Cl)cc1S(=O)(=O)N1CCN(c2ccc(F)cc2)CC1	11.7µM*	-5.5	0.9%	-2.6	.	-1.3
O=C(NCc1ccc2c(c1)CCN2C(=O)c1ccccc1)Nc1cccc(C(F)(F)F)c1	.	.	.	.	.	-97.4*
CS(=O)(=O)Nc1ccc(C(=O)NCCSCc2ccccc2)cc1	?	-8.4	2.2%	-0.6	13.1µM*	3.0
COc1cc2oc(=O)cc(-c3cccc(-c4ccc(C(C)=O)cc4)c3)c2c(OC)c1OC	.	+	.	39.3*	.	.
COC(=O)CSc1nc2cc(Cl)ccc2c(=O)n1C1CCCC1	-2.0%	1.7	-18.5%	-0.7	?	86.2
Cn1cc(Cl)c(C(=O)Nc2nc3ccc(Cl)cc3s2)n1	105.9%	70.6*	-0.6%	57.1*	69.2%	125.1
c1ccc2c(c1)nc(N1CCOCC1)c1nnnn12	54.9%	+	13.6%	32.3*	?	15.2
O=C(Nc1ccccc1)c1ccc(NCCN2CCOCC2)c(S(=O)(=O)N2CCOCC2)c1	-16.0%	-7.8	-3.5%	-2.4	.	11.8
CCNC(=O)COc1ccc(/C=N/NC(=O)c2cccnc2)cc1OC	-6.2%	9.4	8.3%	5.8	-15.9%[5.75 µM]	-2.6
CC(C)c1ccc(C(=O)N(c2ccccn2)C(C)c2ccco2)cc1 (stereo unspecified)	?	90.5*	-8.9%	29.8*	?	11.7
CCCCn1c(=O)c2oc3ccccc3c2n(CC(=O)Nc2cccc(Cl)c2)c1=O	.	.	.	.	.	-39.2
CCn1nnc2cc(C(=O)Nc3cccc(C)c3C)ccc21	.	.	.	.	.	-6.8
Cc1c(C(=O)NCc2ccccc2C(F)(F)F)sc(=O)n1Cc1cccc(C(F)(F)F)c1	.	.	.	.	.	-15.5
Cc1cc(NC(=O)CSc2n[nH]c(-c3ccc(Cl)cc3Cl)n2)no1	12.7%	.	?	.	-7.6%	-26.1
CNC(=O)/C(C#N)=C\c1cc(C)n(-c2ccc(N3CCOCC3)cc2)c1C	5.2%	-1.4	3.4%	11.1	?	-12.9
CCCc1cc(=O)oc2cc(OCC(=O)NCCc3ccc(S(N)(=O)=O)cc3)ccc12	2.6%	-3.5	0.0%	-7.6	?	-26.5
CC(=O)N(C1=C(N2CCOCC2)C(=O)c2ccccc2C1=O)c1ccc(C(=O)O)cc1	1.04µM*	-10.6	13.0%	-5.1	0.415µM*	-33.8
COC(=O)c1sccc1NC(=O)CC1C(=O)NCCN1C(=O)c1ccc(F)cc1 (stereo unspecified)	-21.2%	-7.7	15.5%	-1.7	0.0%	-34.5
COc1ccc2nc(C)cc(SCC(=O)N/N=C/c3c(OC)ccc4ccccc34)c2c1	4.9%	14.5	0.8%	-0.7	0.0%	-2.8
CCOC(=O)c1cc(OC(=O)c2cccc(Cl)c2)n(-c2ccccc2)n1	.	.	.	.	.	8.0
O=C(NCc1ccc(F)cc1)c1cc(-c2ccncc2)nc2ccccc12	3.7µM*	-6.6	-24.6%	-1.2	?	-6.5
Cn1c(NC2CCCCC2)c(N=O)c(=O)n(C)c1=O	12.1%	-7.9	4.4%	-1.7	?	-11.0
O=C(c1ccc(NS(=O)(=O)/C=C/c2ccccc2)cc1)N1CCCCC1	8.8%	.	?	.	-24.8%	-13.7
O=C(Cc1ccccc1)NCC(=O)N/N=C/c1ccc([N+](=O)[O-])s1	?	-2.8	?	-1.4	5.22µM*	-37.7
Cc1cc(C(=O)CN2CCCC(C)C2)c(C)n1-c1ccc(F)cc1 (stereo unspecified)	42.6%	52.7*	-13.3%	49.8*	?	2.1
SMILES	Pf growth 48h	Shiga inhibitor	HCV inh	Cycloheximide cs	Pf growth 96h	HCMV inh
Nc1c(C(=O)Nc2ccccc2)sc2nc3c(c(-c4ccco4)c12)CCC3	?	47.8*	10µM*	18.9*	?	-31.8
CCOc1ccc(C(=O)Nc2cc(NC(=O)c3ccc(OCC)c(Cl)c3)cc(C(=O)O)c2)cc1Cl	3.6%	-2.9	3.5%	-3.1	24.8%	?
COc1cc([N+](=O)[O-])cc(/C=N/N(CCC#N)C(C)=O)c1O	4.4%	-8.9	10.8%	-5.5	20.4%	?
COc1cccc(Cn2c(=O)ccc3ccccc32)c1	33.7%	12.1	-0.9%	17.6	108.2%	-81.0*
Cc1ccc(-c2cc(C(=O)NCc3ccccn3)c3ccccc3n2)cc1	?	44.8	?	30.1*	-5.4%	63.6
Cc1cccc(C)c1-n1nnnc1C(=O)c1cccnc1	.	.	.	.	.	21.9
Cc1nc(C(=O)Nc2ccccc2)sc1C1(C)CC(c2cccnc2)=NO1 (stereo unspecified)	66.7%	41.7*	-21.0%	25.2*	91.3%	-15.2
COc1ccc(-c2cc(C(=O)Nc3ccc(C#N)cc3)no2)cc1	.	.	.	.	.	-6.2
CC1(c2ccc([N+](=O)[O-])cc2)Nc2ccccc2S1 (stereo unspecified)	-5.5%[0.00184 µM]	65.0*	-5.7%	33.3*	0.0%	-32.7
CCN(CC)c1ccc(CN2CCC(C(=O)NCc3ccc(C)cc3)CC2)cc1	25.4%	-2.7	?	-1.5	-17.5%[1.15 µM]	0.4
Cn1c2cc(S(C)(=O)=O)sc2c2cnn(Cc3ccccc3F)c(=O)c21	.	-2.2	.	-6.9	.	.
Cc1cc(O)c(-c2cc(C(=O)Nc3ccc(S(=O)(=O)N4CCOCC4)cc3)[nH]n2)cc1C	1.85µM*	1.8	?	-2.2	i	?
CCSc1nc2sc3c(c2c(=O)n1-c1ccc(C)cc1)CCCC3	.	.	.	.	.	-4.1
O=C(Nc1ccc(-c2nc3ccccc3[nH]2)cc1)c1c(F)c(F)c(F)c(F)c1F	15.2%	-4.2	?	3.0	?	-24.8
Cc1ccccc1N(Cc1cc(=O)[nH]c2ccccc12)C(=O)CCl	4.65µM*	0.4	.	9.9	1.85µM*	-100.7*
O=C(NC1CCCCCC1)c1cccs1	?	67.8*	9.6%	37.6*	-15.6%	57.7
CC(C)(C)OC(=O)C[C@@H]1C/C=C\C[C@@H](CC(=O)N[C@@H](CO)Cc2ccccc2)C(=O)NC[C@@H](c2ccccc2)OC1=O	.	.	-10.4%	.	.	-28.3
COC(=O)c1ccc(NC(=O)[C@H](C)NC(N)=O)cc1	103.1%	15.1	0.9%	-1.6	28.7%	-6.1
COc1ccc(C(=O)NC(=S)NCc2cccnc2)cc1Cl	-25.0%	-8.3	?	-4.6	-0.3%	-29.2
CCCNS(=O)(=O)c1ccc(OCC(=O)Nc2ccccc2F)cc1	1.9%	11.3	-9.2%	12.5	-4.0%	-0.4
O=C(c1ccccc1CCc1ccccc1)N1CCOCC1	-8.2%	-11.8	-9.6%	1.1	.	-103.8*
COc1ccc(-c2nc3ccccc3s2)cc1NC(=O)c1ccc(C#N)cc1F	.	.	.	.	.	4.0
